Screens as filed in PubChem BioAssay.
hgDAF12 agonist = hgDAF-12 agonism, primary luciferase screen; HEK293 GAL4-hgDAF12 UAS-luciferase reporter, agonist luminescence; normalized to butyrate control; activation, % at 6.8 µM; 370,000 tested, 1.8% active; AID 687014;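 active means activation above a cutoff set at the mean of all screened compounds plus 3 SD, cut at about 10% in these data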;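 further: 0% = DMSO wells and 100% = sodium butyrate wells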
ssDAF-12 act = activators of S. stercoralis DAF-12 nuclear receptor; HEK293 ssDAF-12/GRIP1 lit1-tk-luc reporter, luminescence; % of 3 µM dafachronic acid response; activation, % at 6.8 µM; 370,000 tested, 1% active;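 active means activation above the mean over all tested compounds plus 3 SD, cut at about 0.9% in these data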;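 further: 0% = DMSO-only wells and 100% = 3 µM delta7-dafachronic acid wells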
DAX1 inh-1 = inhibitors of human orphan nuclear receptor DAX1 (NR0B1) | AID 504766 | inhibition, % at 6.75 µM | 340,000 tested, 0.99% active | HEK293 Gal4-DAX1 luciferase reporter, luminescence;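 active means inhibition above the mean over all tested compounds plus 3 SD, cut at about 4.2% in these data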;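 further: 0% = DAX1-transfected cells with DMSO and 100% = empty-vector control cells with DMSO; inhibition shows as a rise in luminescence from relieved DAX1 repression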
Target sequence (P51843 207-470 limits assumed): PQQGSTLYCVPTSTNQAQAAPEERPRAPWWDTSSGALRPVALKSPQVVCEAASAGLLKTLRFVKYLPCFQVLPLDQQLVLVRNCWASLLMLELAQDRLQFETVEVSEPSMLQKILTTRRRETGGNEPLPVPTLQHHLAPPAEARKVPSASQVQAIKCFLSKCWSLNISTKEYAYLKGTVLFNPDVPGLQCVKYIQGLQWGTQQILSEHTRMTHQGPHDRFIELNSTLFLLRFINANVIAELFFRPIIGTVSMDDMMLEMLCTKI
SMARCA2 act = activators of SMARCA2 function; MG213 cells, MMTV-luciferase reporter, dexamethasone, overnight; activation, % at 9.1 µM; 370,000 tested, 1% active; in the data active means activation above about 7.8%;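 further: 0% = vehicle wells and 100% = reference activator wells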
DAX1 inh-2 = DAX1 (NR0B1) inhibition, primary screen; inhibition, % at 6.8 µM; AID 652010; 370,000 tested, 1.1% active; HEK293T StAR-luciferase reporter, SF-1/DAX-1 repression relief;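 active means inhibition above the mean over all tested compounds plus 3 SD, cut at about 3.6% in these data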;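 further: 0% = DAX-1 cells with DMSO and 100% = cells lacking DAX-1 with DMSO; higher inhibition means more luminescence from relief of DAX-1 repression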
hcDAF-12 act = H. contortus DAF-12 activation, primary screen; HEK293 hcDAF-12 lit1-tk-luc reporter, luminescence; 0% DMSO, 100% Δ7-dafachronic acid; activation, % at 6.8 µM; 370,000 tested, 1.4% active; AID 652067;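 active means activation above the mean of all tested compounds plus 3 SD, cut at about 5.5% in these data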;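 further: 100% = response to 3 µM Δ7-dafachronic acid high control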
DAX1 conf = NR0B1 (human) inhibition, confirmation. shares compounds with DAX1 inh-2. HEK293T StAR-promoter luciferase reporter, SF-1/DAX-1 repression. AID 652134. inhibition, % at 6.8 µM. 2,400 tested, 87% active;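 active means inhibition above the average of every tested compound plus 3 SD, cut at about 3.8% in these data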;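 further: 0% = DAX-1 cells with DMSO and 100% = no DAX-1 control cells with DMSO; active compounds raise luminescence by relieving repression of the StAR reporter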
Target sequence (P51843 whole entry, looked up): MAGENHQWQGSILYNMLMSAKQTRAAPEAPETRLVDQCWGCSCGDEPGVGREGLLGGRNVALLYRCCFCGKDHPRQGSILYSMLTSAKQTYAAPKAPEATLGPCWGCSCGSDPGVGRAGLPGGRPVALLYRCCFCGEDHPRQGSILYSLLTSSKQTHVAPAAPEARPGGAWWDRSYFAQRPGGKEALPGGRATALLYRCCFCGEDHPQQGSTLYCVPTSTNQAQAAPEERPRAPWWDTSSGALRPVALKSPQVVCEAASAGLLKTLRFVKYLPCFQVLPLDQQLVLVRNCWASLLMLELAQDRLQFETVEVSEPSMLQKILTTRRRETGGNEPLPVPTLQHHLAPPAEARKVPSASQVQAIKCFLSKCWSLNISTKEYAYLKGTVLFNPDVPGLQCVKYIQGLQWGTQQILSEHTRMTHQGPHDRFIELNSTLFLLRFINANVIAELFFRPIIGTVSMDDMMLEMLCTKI
SF1 mutant ctr = nonselective inhibitor or artifact in SF-1 mutant DAX1 counter-screen | 2,400 tested, 78% active | shares compounds with DAX1 inh-2 | inhibition, % at 6.8 µM | AID 652136 | HEK293 StAR-luciferase, SF-1 AF2 mutant, luminescence;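 active means inhibition above the mean of all tested compounds plus 3 SD, cut at about 3% in these data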;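 further: 0% = DAX-1 transfected cells with DMSO and 100% = cells without DAX-1 with DMSO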
SMARCA2 conf = SMARCA2 activation, confirmation screen | shares compounds with SMARCA2 act | activation, % at 9.1 µM | MG213 cells, MMTV-luciferase with dexamethasone, luminescence, overnight; MG213 cells expressing E1A, Rb sequestered; DMSO wells 0%, reference activator 100% | 3,500 tested, 30% active;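 active means activation above its plate's cutoff, the mean activation of tested wells plus 3 SD, cut at about 7.9% in these data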
VP16 Luc act = activates GAL4-VP16 luciferase, flagging SMARCA2 activator hits; shares compounds with SMARCA2 act; HEK293 GAL4-VP16 pG5luc reporter, luciferase luminescence; scaled: DMSO wells 0%, SAHA wells 100%; activation, % at 9.1 µM; 3,500 tested, 41% active; AID 686939;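 active means activation above the solvent-only control well mean plus 3 SD, averaged across control plates, cut at about 5.2% in these data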
LXRb hcDAF ctr = counter-screen for hcDAF-12 agonists: agonists of human LXR-beta | HEK293 Gal4-LXR tk-luc reporter, luminescence, 24 h; normalized: DMSO 0%, positive control 100% | 3,400 tested, under 10 active | shares compounds with hcDAF-12 act | activation, % at 6.8 µM;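 active means mean percent activation of the reporter above a cutoff set as the average over tested compounds plus their standard deviation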
hcDAF12 ag = confirmation of H. contortus DAF-12 agonists; shares compounds with hcDAF-12 act; HEK293 hcDAF-12 lit1-tk-luc reporter, luminescence; % of Δ7-dafachronic acid response; activation, % at 6.8 µM; 3,400 tested, 61% active; AID 743032;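 active means mean activation across triplicate tests above the threshold derived from the earlier primary screen, cut at about 5.5% in these data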;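 further: 0% = DMSO only wells and 100% = 3 µM Δ7-dafachronic acid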
hgDAF12 ag = confirmation of H. glycines DAF-12 agonists; shares compounds with hgDAF12 agonist; HEK293 GAL4-hgDAF12 luciferase reporter, agonist mode; percent of butyrate response; activation, % at 6.8 µM; 3,300 tested, 80% active; AID 743050;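 active means mean activation over triplicate wells above the hit cutoff derived from the earlier primary screen, cut at about 11% in these data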;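 further: 0% = DMSO low control and 100% = 2 mM sodium butyrate high control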
LXR ag 2 = activates human LXR-beta, counter-screen for DAF-12 agonists | shares compounds with hgDAF12 agonist | HEK293 Gal4-LXR luciferase reporter, 24 h | activation, % at 6.8 µM | 3,300 tested, under 10 active | AID 743051;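 active means mean activation of the triplicate above a set limit carried over from the primary screen, none filed active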
Starred values were filed as active, the others as inactive. Compounds with a hit are over-represented: about 4.8% of the library has one in this group of screens.

`COCc1cc(N2CCNC[C@H]2C)ccc1N1CCS(=O)(=O)CC1` gave hgDAF12 agonist 0, ssDAF-12 act -1, SMARCA2 act 2, DAX1 inh-2 0 and hcDAF-12 act 4.
N#Cc1c2n(c3c(=O)[nH]cnc13)CCCC2 was read as hgDAF12 agonist 2, ssDAF-12 act 0, DAX1 inh-1 3, SMARCA2 act 9.3*, DAX1 inh-2 0, hcDAF-12 act 0, SMARCA2 conf -5 and VP16 Luc act -1.
Screening C[C@H](NC(=O)c1cc2cc(Cl)ccc2n1C)C(=O)N[C@@H](Cc1ccccc1)C(=O)O returned hgDAF12 agonist 2, ssDAF-12 act -1, DAX1 inh-1 0, SMARCA2 act 0, DAX1 inh-2 0 and hcDAF-12 act 1.
For O=C/C(=C\Nc1ccc(Br)cc1)c1nc2ccccc2o1 the results were hgDAF12 agonist -2, ssDAF-12 act -1, DAX1 inh-1 0, SMARCA2 act 4, DAX1 inh-2 0 and hcDAF-12 act 4.
For CCCCNC(=O)C1(C(=O)c2ccc(OC)cc2)CC(c2ccccn2)=NO1 (configuration not stated) the results were hgDAF12 agonist 6, ssDAF-12 act 0, SMARCA2 act 5, DAX1 inh-2 2 and hcDAF-12 act 2.
Screening c1ccc(-c2ncc3c(ccc4ccccc43)n2)cc1 returned hgDAF12 agonist 17*, ssDAF-12 act 3.6*, DAX1 inh-1 4, SMARCA2 act 9.1*, DAX1 inh-2 6.3*, hcDAF-12 act 23*, DAX1 conf 12*, SF1 mutant ctr 3.8*, SMARCA2 conf 2, VP16 Luc act 5.1*, hgDAF12 ag 17* and LXR ag 2 1.
`O=C1N=C(N2CCCCC2)SC1=C1CCCC1` gave hgDAF12 agonist 3, ssDAF-12 act -1, DAX1 inh-1 1, SMARCA2 act -1, DAX1 inh-2 2 and hcDAF-12 act 0.
For COc1cc(O)cc(/C=C/c2ccccc2)c1 the results were hgDAF12 agonist 15*, ssDAF-12 act 0, DAX1 inh-1 2, SMARCA2 act 4, DAX1 inh-2 4.6*, hcDAF-12 act 4, DAX1 conf 9.3*, SF1 mutant ctr 5.5*, hgDAF12 ag 16* and LXR ag 2 1.
`Clc1ccc(COn2c(-c3ccc(Cl)cc3)nc3ccccc32)cc1` gave hgDAF12 agonist 0, ssDAF-12 act -2, DAX1 inh-1 0, SMARCA2 act 3, DAX1 inh-2 -1 and hcDAF-12 act -1.
`CC(=O)NC(=S)Nc1ccc(-c2nc3ccc(C)cc3s2)cc1` gave hgDAF12 agonist 15*, ssDAF-12 act 0, DAX1 inh-1 4, SMARCA2 act 18*, DAX1 inh-2 3, hcDAF-12 act 5, SMARCA2 conf 5, VP16 Luc act 9.2*, hgDAF12 ag 22* and LXR ag 2 1.
For Cc1ccc(Cc2c(-c3ccc(F)cc3)nc3cc(C)ccn23)cc1 the results were hgDAF12 agonist 17*, ssDAF-12 act 0, DAX1 inh-1 3, SMARCA2 act 3, DAX1 inh-2 6.6*, hcDAF-12 act 2, DAX1 conf 0, SF1 mutant ctr 0, hgDAF12 ag 7 and LXR ag 2 0.
COc1ccc(S[C@]2(C(=O)N3CCOCC3)CC(=O)N(c3ccc(Cl)cc3)[C@@H]2c2ccc(OC)cc2)cc1 was read as hgDAF12 agonist -2, ssDAF-12 act -1, SMARCA2 act -2, DAX1 inh-2 -2 and hcDAF-12 act -3.
Screening CCN(CC)CCCNC(=S)N(Cc1cccnc1)Cc1cc2cc(C)cc(C)c2[nH]c1=O returned hgDAF12 agonist 5, ssDAF-12 act 0, DAX1 inh-1 1, SMARCA2 act -1, DAX1 inh-2 3 and hcDAF-12 act 1.
For O=C(NCCc1ccccc1)c1ccccc1NC(=O)C1CCCCC1C(=O)O (configuration not stated) the results were hgDAF12 agonist 18*, ssDAF-12 act 0, SMARCA2 act 4, DAX1 inh-2 4.9*, hcDAF-12 act 9.3*, DAX1 conf 5.4*, SF1 mutant ctr 4.3*, LXRb hcDAF ctr 1, hcDAF12 ag 3, hgDAF12 ag 14* and LXR ag 2 1.
Cc1nc2ccc(NC(=O)c3ccc(Cl)nc3)cc2s1 was read as hgDAF12 agonist -1, ssDAF-12 act -1, DAX1 inh-1 1, SMARCA2 act -3, DAX1 inh-2 0 and hcDAF-12 act -2.
Screening COC(=O)c1cn(C(=O)c2ccccc2)c2ccccc12 returned hgDAF12 agonist 0, ssDAF-12 act 0, DAX1 inh-1 1, SMARCA2 act 1, DAX1 inh-2 0 and hcDAF-12 act 2.
